“And” between values parts separate entries of the source, which are not always exact repeats. Equal values may be shown once. Results filed as inconclusive are left out. The source made the active and inactive calls. How the source made its calls, unless noted: active means hit-call score of the fitted dose curve at least 0.9, where 1 is the maximum; inactive means score below 0.9.
Legend:
[1] = target: Glucocorticoid receptor (Homo sapiens) (UniProt P04150); experiment: ATG_GR_TRANS: Attagene TRANS-FACTORIAL HepG2 Assay for human Glucocorticoid Receptor (GR) (AID 2282978; active means hit-call score of the fitted dose curve at least 0.9, where 1 is the maximum;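 further: activators score as hits since higher reporter transcript over DMSO is fitted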); settings: HepG2 Attagene TRANS GR reporter, mRNA transcription
Glucocorticoid receptor (Homo sapiens), sequence (P04150 whole entry, looked up, the tested form may be a part): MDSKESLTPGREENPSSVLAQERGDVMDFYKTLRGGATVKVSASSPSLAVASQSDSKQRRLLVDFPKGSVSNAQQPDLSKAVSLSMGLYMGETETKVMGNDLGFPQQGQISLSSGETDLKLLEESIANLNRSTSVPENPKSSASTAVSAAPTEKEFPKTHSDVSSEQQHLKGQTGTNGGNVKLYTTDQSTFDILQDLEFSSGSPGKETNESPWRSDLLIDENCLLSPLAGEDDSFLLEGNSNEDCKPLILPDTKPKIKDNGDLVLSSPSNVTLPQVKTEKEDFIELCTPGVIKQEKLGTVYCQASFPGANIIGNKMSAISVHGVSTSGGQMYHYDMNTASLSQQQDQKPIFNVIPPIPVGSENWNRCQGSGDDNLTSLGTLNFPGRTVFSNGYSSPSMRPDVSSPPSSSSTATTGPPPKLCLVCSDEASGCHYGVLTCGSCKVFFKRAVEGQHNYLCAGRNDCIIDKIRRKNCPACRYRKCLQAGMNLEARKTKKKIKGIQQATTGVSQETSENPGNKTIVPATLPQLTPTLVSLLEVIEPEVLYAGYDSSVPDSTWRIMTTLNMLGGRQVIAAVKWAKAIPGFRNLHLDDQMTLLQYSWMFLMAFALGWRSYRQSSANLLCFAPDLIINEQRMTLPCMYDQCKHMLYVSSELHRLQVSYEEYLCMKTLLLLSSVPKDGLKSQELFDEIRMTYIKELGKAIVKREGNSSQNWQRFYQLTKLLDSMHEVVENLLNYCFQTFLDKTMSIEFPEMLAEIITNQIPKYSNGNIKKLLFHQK
How it was run: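 Fluorescent capillary-electrophoresis quantitation of reporter mRNA is the readout, taken 24 h after dosing human HepG2 cells carrying transiently transfected GAL4-UAS reporter units activated by chimeric NR-GAL4 fusions; activity scored as induction over DMSO.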

[2] = target: Oxysterols receptor LXR-alpha (Homo sapiens) (UniProt Q13133); experiment: ATG_LXRa_TRANS: Attagene TRANS-FACTORIAL HepG2 Assay for human Liver X Receptor alpha (LXRa) (AID 2282980; active means hit-call score of the fitted dose curve at least 0.9, where 1 is the maximum); settings: HepG2 Attagene TRANS reporter, LXRa transactivation
Oxysterols receptor LXR-alpha (Homo sapiens), sequence (Q13133 whole entry, looked up, the tested form may be a part): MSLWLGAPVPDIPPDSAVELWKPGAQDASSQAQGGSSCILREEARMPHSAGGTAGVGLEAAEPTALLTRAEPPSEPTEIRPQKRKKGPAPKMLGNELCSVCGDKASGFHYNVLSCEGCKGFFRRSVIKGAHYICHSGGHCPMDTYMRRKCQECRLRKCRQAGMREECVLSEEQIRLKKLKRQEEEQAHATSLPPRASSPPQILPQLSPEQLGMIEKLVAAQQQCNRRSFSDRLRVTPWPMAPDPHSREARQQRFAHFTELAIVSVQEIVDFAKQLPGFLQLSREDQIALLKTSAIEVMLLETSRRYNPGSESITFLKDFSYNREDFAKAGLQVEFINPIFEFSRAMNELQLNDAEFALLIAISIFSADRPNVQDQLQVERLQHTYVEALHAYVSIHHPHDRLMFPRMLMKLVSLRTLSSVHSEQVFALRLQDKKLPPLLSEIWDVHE
How it was run: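 Read-out: reporter transcript levels by RT-PCR plus capillary electrophoresis, fluorescence intensity. Transiently transfected HepG2, exogenous NR-GAL4 chimera, GAL4-UAS reporters; 24 h compound exposure. Activity = increase over DMSO negative control.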

[3] = ATG_M_32_TRANS: Attagene TRANS-FACTORIAL HepG2 Assay for M32 Transcription Factor (Internal Marker) (AID 2282984; active means hit-call score of the fitted dose curve at least 0.9, where 1 is the maximum); settings: HepG2 Attagene TRANS M32 internal marker reporter
How it was run: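 Internal-marker readout from a multiplexed transcription reporter panel. HepG2 cells were transfected with GAL4-UAS reporter units, treated 24 hours, and reporter transcript levels determined by fluorescence after RT-PCR and capillary separation.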

[4] = target: Nuclear receptor subfamily 4 group A member 2 (Homo sapiens) (UniProt P43354); experiment: ATG_NURR1_TRANS: Attagene TRANS-FACTORIAL HepG2 Assay for human Nuclear Receptor Related Protein 1 (NURR1) (AID 2282985; active means hit-call score of the fitted dose curve at least 0.9, where 1 is the maximum); settings: HepG2 Attagene TRANS reporter, mRNA readout
Nuclear receptor subfamily 4 group A member 2 (Homo sapiens), sequence (P43354 whole entry, looked up): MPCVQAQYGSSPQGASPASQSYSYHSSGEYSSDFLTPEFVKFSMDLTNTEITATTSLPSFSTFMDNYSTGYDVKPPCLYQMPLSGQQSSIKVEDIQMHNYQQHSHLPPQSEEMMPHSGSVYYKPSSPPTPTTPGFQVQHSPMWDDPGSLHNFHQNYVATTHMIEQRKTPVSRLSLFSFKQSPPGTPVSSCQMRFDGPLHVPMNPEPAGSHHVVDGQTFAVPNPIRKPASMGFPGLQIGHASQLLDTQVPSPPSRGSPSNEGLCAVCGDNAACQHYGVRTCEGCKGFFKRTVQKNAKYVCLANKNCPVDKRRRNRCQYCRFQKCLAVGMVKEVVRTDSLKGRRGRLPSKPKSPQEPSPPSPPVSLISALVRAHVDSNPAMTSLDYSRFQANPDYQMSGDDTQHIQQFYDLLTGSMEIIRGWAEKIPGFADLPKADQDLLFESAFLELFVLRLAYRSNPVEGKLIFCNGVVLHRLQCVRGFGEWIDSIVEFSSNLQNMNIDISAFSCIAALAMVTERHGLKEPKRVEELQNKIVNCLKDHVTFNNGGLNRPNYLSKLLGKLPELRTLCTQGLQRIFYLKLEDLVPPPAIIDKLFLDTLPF
How it was run: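 Endpoint: reporter mRNA increase relative to DMSO. HepG2 cells transfected with reporter units, treated 24 h; RNA processed by RT-PCR, labelling, HpaI digestion and capillary electrophoresis.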

[5] = target: Transcriptional activator Myb (Homo sapiens) (UniProt P10242); experiment: ATG_Myb_CIS: Attagene CIS-FACTORIAL HepG2 Assay for human Myeloblastosis (Myb) Proto-Oncogene Transcription Factor (AID 2282986); settings: HepG2 Attagene CIS-FACTORIAL Myb reporter transcription; actives raise or lower the signal
Transcriptional activator Myb (Homo sapiens), sequence (P10242 whole entry, looked up): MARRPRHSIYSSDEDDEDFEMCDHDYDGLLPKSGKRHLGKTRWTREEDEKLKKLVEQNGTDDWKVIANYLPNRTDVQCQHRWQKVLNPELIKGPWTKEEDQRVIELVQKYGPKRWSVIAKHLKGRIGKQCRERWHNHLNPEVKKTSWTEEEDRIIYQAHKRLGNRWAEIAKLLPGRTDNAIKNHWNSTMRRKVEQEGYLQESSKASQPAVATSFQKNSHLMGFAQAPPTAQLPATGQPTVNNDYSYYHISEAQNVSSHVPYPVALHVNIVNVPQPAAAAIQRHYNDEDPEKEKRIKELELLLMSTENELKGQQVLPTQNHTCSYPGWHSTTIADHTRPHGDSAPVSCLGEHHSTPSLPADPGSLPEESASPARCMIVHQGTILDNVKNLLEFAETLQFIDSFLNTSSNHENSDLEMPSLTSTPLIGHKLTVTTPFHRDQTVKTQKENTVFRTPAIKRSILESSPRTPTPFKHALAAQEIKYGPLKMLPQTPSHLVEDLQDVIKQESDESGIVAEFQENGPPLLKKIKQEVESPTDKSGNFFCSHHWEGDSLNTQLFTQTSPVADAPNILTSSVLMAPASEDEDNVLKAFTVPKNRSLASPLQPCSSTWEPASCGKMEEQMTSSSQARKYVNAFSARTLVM
How it was run: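 Reporter transcript levels, quantified by fluorescent RT-PCR and capillary electrophoresis, serve as the read-out. Transfected HepG2 cells carrying cis-promoter reporter units are dosed for 24 hours, and curves are fitted bidirectionally against DMSO controls.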

[6] = target: Nuclear respiratory factor 1 (Homo sapiens) (UniProt Q16656); experiment: ATG_NRF1_CIS: Attagene CIS-FACTORIAL HepG2 Assay for human Nuclear Respiratory Factor 1 (NRF1) Orphan Gene (AID 2282987); settings: HepG2 NRF1 cis-element reporter, Attagene multiplex; actives raise or lower the signal
Nuclear respiratory factor 1 (Homo sapiens), sequence (Q16656 whole entry, looked up): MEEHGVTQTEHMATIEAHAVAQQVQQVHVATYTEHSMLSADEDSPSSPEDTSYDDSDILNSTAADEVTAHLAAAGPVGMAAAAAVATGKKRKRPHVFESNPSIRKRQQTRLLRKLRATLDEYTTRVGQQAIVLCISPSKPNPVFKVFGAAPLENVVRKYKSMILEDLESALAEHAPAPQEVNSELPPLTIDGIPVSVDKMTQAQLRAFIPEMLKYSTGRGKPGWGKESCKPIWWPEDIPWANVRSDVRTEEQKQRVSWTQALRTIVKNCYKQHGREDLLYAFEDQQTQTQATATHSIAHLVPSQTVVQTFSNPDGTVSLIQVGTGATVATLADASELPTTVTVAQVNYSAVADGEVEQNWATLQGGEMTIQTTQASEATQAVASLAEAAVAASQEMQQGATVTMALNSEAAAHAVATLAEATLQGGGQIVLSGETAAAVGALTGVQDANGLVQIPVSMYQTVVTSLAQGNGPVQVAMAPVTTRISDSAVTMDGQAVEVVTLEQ
How it was run: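 Multiplexed cis-reporter assay, HepG2 cells, 24 h treatment. Total RNA → oligo(dT) RT → PCR with reporter-specific primers → 6-FAM primer extension → HpaI cut → CE. Bidirectional fit vs DMSO.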

[7] = ATG_NFI_CIS: Attagene CIS-FACTORIAL HepG2 Assay for human Nuclear Factor I (NFI) (AID 2282989); settings: HepG2 cis-regulatory reporter, NFI response element transcription; actives raise or lower the signal
How it was run: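 Multiplexed cis-reporter system in human HepG2 cells reports native TF activity as reporter mRNA induction 24 h post-dose. Fragments labelled with 6-FAM, HpaI-digested and resolved by capillary electrophoresis; activity fitted both directions versus DMSO.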

[8] = ATG_NRF2_ARE_CIS: Attagene CIS-FACTORIAL HepG2 Assay for human Nuclear Factor Erythroid 2 Related Factor 2 (NFR2) response to Antioxidant Response Elements (ARE) (AID 2282992); settings: HepG2 Attagene ARE/NRF2 reporter, transcription factor activity; actives raise or lower the signal
How it was run: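 Endogenous transcription factor activity read out as reporter transcript levels (RT-PCR plus capillary electrophoresis, fluorescence) in transiently transfected HepG2 cells. Measured at 24 h after dosing; gain or loss of signal fitted versus DMSO.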

[9] = ATG_Oct_MLP_CIS: Attagene CIS-FACTORIAL HepG2 Assay for human Octamer-Binding Transcription Factor (Oct) (AID 2282993); settings: HepG2 Attagene cis-factorial Oct reporter, mRNA; actives raise or lower the signal
How it was run: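 After 24 h compound exposure, transfected HepG2 cells were lysed for total RNA; reporter-specific cDNA was PCR-amplified, fluorescently labelled and sized by capillary electrophoresis. Bidirectional curve fitting used DMSO as baseline.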

[10] = target: Cellular tumor antigen p53 (Homo sapiens) (UniProt P04637); experiment: ATG_p53_CIS: Attagene CIS-FACTORIAL HepG2 Assay for human p53 Transcription Factor (AID 2282994); settings: HepG2 p53 cis-element reporter, Attagene mRNA; actives raise or lower the signal
Cellular tumor antigen p53 (Homo sapiens), sequence (P04637 whole entry, looked up): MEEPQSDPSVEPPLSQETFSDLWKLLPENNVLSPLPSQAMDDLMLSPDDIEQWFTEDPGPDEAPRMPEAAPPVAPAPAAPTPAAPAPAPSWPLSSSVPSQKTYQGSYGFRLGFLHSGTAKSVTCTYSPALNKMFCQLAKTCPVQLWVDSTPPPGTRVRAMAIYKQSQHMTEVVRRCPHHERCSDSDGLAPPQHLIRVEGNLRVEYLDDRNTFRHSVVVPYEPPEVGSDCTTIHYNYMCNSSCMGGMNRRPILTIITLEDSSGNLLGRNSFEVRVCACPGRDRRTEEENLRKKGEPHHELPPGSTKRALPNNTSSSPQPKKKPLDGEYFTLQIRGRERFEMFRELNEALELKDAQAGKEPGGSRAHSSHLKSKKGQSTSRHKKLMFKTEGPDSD
How it was run: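 Endogenous p53 activity read in transiently transfected HepG2 from a cis-element-driven reporter transcript after 24 h exposure. RNA reverse-transcribed, PCR-amplified, fluorescently labelled and sized by capillary electrophoresis; gain or loss fitted against DMSO baseline.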

[11] = BSK_3C_TissueFactor: BioMAP Diversity Plus: 3C Assay for Tissue Factor Biomarker Activity (AID 2282997); settings: BioMAP 3C HUVEC, tissue factor biomarker readout; actives raise or lower the signal
How it was run: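 HUVEC, 3C system, 24 h post-dose; Tissue Factor by ELISA; bidirectional fit vs DMSO baseline.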

[12] = BSK_3C_uPAR: BioMAP Diversity Plus: 3C Assay for Urokinase-type plasminogen activator receptor (uPAR) Biomarker Activity (AID 2282998); settings: BioMAP 3C HUVEC, uPAR biomarker ELISA; actives raise or lower the signal
How it was run: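 Values derive from bidirectional curve fitting relative to DMSO, which served as baseline of activity. uPAR was measured by ELISA in human umbilical vein endothelial primary cultures 24 h after compound addition.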

[13] = BSK_3C_VCAM1: BioMAP Diversity Plus: 3C Assay for Vascular cell adhesion molecule 1 (VCAM1) Biomarker Activity (AID 2282999); settings: BioMAP 3C HUVEC, VCAM1 ELISA, cytokine-stimulated; actives raise or lower the signal
How it was run: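 HUVEC primary cells, 24 h compound exposure; VCAM-1 by ELISA; gain/loss of signal fitted bidirectionally vs DMSO baseline.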

[14] = BSK_4H_Eotaxin3: BioMAP Diversity Plus: 4H Assay for Eotaxin 3 Biomarker Activity (AID 2283000); settings: primary human endothelial cells (HUVEC); actives raise or lower the signal
How it was run: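 Readout is Eotaxin-3 (CCL26) level by ELISA in primary human umbilical vein endothelial cells harvested 24 h after chemical exposure; activity fitted in both directions against DMSO control.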

[15] = target: Oxysterols receptor LXR-beta (Homo sapiens) (UniProt P55055); experiment: ATG_LXRb_TRANS: Attagene TRANS-FACTORIAL HepG2 Assay for human Liver X Receptor beta (LXRb) (AID 2282981; active means hit-call score of the fitted dose curve at least 0.9, where 1 is the maximum); settings: HepG2 Attagene TRANS GAL4-LXRb reporter, mRNA
How it was run: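 Multiplexed reporter assay, HepG2, 24 h dosing. Fluorescence of labelled RT-PCR products after capillary electrophoresis gives transcript level; positive fitting direction relative to DMSO.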

[16] = target: Hepatocyte nuclear factor 4-alpha (Homo sapiens) (UniProt P41235); experiment: ATG_HNF4a_TRANS: Attagene TRANS-FACTORIAL HepG2 Assay for human Hepatocyte Nuclear Factor 4 alpha (HNF4a) (AID 2282982; active means hit-call score of the fitted dose curve at least 0.9, where 1 is the maximum); settings: HepG2 HNF4a transactivation reporter, mRNA readout
Hepatocyte nuclear factor 4-alpha (Homo sapiens), sequence (P41235 whole entry, looked up, the tested form may be a part): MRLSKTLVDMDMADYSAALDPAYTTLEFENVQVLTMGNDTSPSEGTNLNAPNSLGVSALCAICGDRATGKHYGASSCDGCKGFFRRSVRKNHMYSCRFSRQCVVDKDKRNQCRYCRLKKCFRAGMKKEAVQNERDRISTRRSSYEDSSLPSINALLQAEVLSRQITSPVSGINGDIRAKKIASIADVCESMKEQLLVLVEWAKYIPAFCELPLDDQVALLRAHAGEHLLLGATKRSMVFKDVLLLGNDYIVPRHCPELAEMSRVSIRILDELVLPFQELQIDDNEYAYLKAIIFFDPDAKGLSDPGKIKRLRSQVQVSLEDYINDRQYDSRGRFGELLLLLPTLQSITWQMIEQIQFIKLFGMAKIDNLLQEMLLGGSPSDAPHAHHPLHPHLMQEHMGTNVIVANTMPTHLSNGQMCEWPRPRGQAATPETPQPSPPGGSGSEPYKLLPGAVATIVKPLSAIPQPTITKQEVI
How it was run: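 Endpoint reflects transcriptional activation of a GAL4-UAS reporter by an HNF4a-GAL4 chimera in transfected HepG2 cells, 24 h post-dosing. Fluorescence from RT-PCR products separated by capillary electrophoresis; DMSO baseline.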

[17] = ATG_M_06_TRANS: Attagene TRANS-FACTORIAL HepG2 Assay for M06 Transcription Factor (Internal Marker) (AID 2282983; active means hit-call score of the fitted dose curve at least 0.9, where 1 is the maximum); settings: HepG2 Attagene TRANS M06 internal marker reporter
How it was run: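 Read-out: fluorescent reporter cDNA fragments resolved by capillary electrophoresis after RT-PCR and HpaI cut. Source cells were HepG2 carrying transfected multi-reporter GAL4 constructs, dosed 24 h. Increase over DMSO control analysed.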

[18] = target: Bile acid receptor (Homo sapiens) (UniProt Q96RI1); experiment: ATG_FXR_TRANS: Attagene TRANS-FACTORIAL HepG2 Assay for Farnesoid X Receptor (FXR) (AID 2282979; active means hit-call score of the fitted dose curve at least 0.9, where 1 is the maximum;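 further: hits raise reporter mRNA above DMSO so AC50 marks FXR activation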); settings: HepG2 Attagene TRANS FXR-GAL4 reporter transcription
Bile acid receptor (Homo sapiens), sequence (Q96RI1 whole entry, looked up, the tested form may be a part): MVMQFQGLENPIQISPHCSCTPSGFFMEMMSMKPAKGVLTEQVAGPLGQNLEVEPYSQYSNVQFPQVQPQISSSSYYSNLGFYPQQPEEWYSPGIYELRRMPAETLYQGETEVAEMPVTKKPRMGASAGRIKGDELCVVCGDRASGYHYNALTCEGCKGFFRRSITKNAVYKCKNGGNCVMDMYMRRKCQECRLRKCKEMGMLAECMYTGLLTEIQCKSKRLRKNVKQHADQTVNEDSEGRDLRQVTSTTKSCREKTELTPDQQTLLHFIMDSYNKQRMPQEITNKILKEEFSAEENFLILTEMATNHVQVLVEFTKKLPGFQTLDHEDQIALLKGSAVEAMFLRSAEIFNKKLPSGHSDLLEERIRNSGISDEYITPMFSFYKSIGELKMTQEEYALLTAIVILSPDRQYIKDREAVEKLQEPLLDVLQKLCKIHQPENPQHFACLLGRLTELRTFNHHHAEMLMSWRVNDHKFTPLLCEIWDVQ
How it was run: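 Read-out: fluorescent reporter transcripts quantified by capillary electrophoresis after RT-PCR of total RNA. Source cells were HepG2 transiently carrying chimeric NR-GAL4 plus GAL4-UAS reporter units, dosed 24 h. Activity fitted upward relative to DMSO baseline.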

[19] = target: Myc proto-oncogene protein (Homo sapiens) (UniProt P01106); experiment: ATG_Myc_CIS: Attagene CIS-FACTORIAL HepG2 Assay for human Myelocytomatosis (Myc) Proto-Oncogene Transcription Factor (AID 2282990); settings: HepG2, Attagene cis-reporter transcription factor activity; actives raise or lower the signal
Myc proto-oncogene protein (Homo sapiens), sequence (P01106 whole entry, looked up, the tested form may be a part): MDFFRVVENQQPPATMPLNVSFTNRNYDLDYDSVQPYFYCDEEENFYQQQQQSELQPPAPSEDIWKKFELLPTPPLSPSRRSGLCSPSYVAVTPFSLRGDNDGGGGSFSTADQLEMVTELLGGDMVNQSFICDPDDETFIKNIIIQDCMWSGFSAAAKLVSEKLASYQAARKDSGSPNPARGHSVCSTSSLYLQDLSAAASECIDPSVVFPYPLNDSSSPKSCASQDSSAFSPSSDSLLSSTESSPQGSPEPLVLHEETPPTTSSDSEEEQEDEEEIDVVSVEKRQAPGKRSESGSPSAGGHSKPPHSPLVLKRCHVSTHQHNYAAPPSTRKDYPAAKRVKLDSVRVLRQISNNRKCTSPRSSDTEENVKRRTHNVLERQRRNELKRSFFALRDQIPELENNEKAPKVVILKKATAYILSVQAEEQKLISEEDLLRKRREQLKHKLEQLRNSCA
How it was run: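 Read-out: fluorescent reporter mRNA fragments resolved by capillary electrophoresis after RT-PCR. Human HepG2 liver cells carried transfected cis-element reporter units and were dosed for 24 h. Gain or loss of signal fitted relative to DMSO baseline.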

[20] = ATG_NF_kB_CIS: Attagene CIS-FACTORIAL HepG2 Assay for human Nuclear Factor Kappa B (NF-kB) (AID 2282991); settings: HepG2 Attagene cis-factorial NF-kB reporter mRNA; actives raise or lower the signal
How it was run: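 Transient MRTU transfection of human HepG2 liver cells → 24 h chemical exposure → total RNA, oligo(dT) RT → PCR, 6-FAM primer extension, HpaI digest 2 h 37 C → CE fragment analysis. Bidirectional fitting, DMSO negative control.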

Measured: AC50

CCc1ccc(O)c(C(C)(C)C)c1
inactive: [1] | [2] | [3] | [5] | [6] | [7] | [9] | [10]
active: [4] 53.4 µM | [8] 27.7 µM | [11] 32.2 µM | [12] 39.3 µM | [13] 34.6 µM | [14] 39 µM

c1ccc2c(c1)-c1cccc3c1c-2cc1ccccc13
active: [8] 204 nM and 29.8 µM | [14] 0.148 µM
inactive: [1] | [2] | [15] | [16] | [17] | [3] | [4] | [5] | [6] | [7] | [9] | [11] | [12] | [13]

FC(F)(F)COC(OCC(F)(F)F)OCC(F)(F)F
inactive: [1] | [18] | [15] | [17] | [4] | [7] | [19] | [8] | [9] | [10] | [11] | [12] | [13] | [14]

C[C@]12C=CC(=O)C=C1CC[C@H]1[C@@H]3C[C@@H](O)[C@](O)(C(=O)CO)[C@@]3(C)C[C@H](O)[C@@]12F
active: [1] 0.0585 µM
inactive: [2] | [16] | [17] | [4] | [5] | [7] | [8] | [9] | [10] | [11] | [12] | [13] | [14]

NC(=O)N(O)[C@@H]1COc2cc(OCc3ccccc3)ccc21
inactive: [1] | [18] | [2] | [15] | [16] | [17] | [3] | [7] | [8] | [9] | [11] | [12] | [13] | [14]

C[C@@H](Oc1ccc(CNC(=O)c2cccnc2Oc2ccc3c(c2)OCO3)c(F)c1)C(=O)O
inactive: [1] | [18] | [15] | [17] | [3] | [4] | [6] | [7] | [19] | [20] | [8] | [9] | [11] | [12] | [13] | [14]

From PubChem BioAssay (EPA / NIEHS)
